Assay results taken from PubChem BioAssay (NCI).
Compounds without any hit were thinned out: in the full panel of roughly 83,000, 20% have a hit.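 Percent growth is the endpoint: 0 to 100 indicates growth inhibition (40 means 60% inhibition), 0 means no net growth, and negative values indicate cell death.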 A number with no mark means an inactive call. Calls of active or inactive are those of the source. How the source made its calls: active means growth percent below 10; inactive means the rest.

Columns and labels:
Experiment in all cases: NCI-60 one-dose screen, 48 h (100 = growth as untreated, 0 = no growth, -100 = all killed)
Conditions in all cases: 10 µM unless noted
[1] = system: NCI-H23 lung
[2] = system: NCI-H226 lung
[3] = system: NCI-H322M lung
[4] = system: HOP-62 NSCLC
[5] = system: NCI-H460 lung
[6] = system: HOP-92 NSCLC
[7] = system: NCI-H522 lung
[8] = system: A549/ATCC NSCLC
[9] = system: 786-0 renal
[10] = system: COLO 205 colon

Row | Structure (SMILES) | growth [1] | growth [2] | growth [3] | growth [4] | growth [5] | growth [6] | growth [7] | growth [8] | growth [9] | growth [10]
1 | O=C1NC(Cc2c[nH]c3ccccc23)C(=O)N1Cc1ccc(Cl)cc1 (stereo not given) | 107% | 95.5% | 104% | 103% | 110% | 85.8% | 86.7% | 105% | 110% | 96.9%
2 | Cc1cc(Nc2nc(-c3ccncc3)nc3ccccc23)n[nH]1 | 80.2% | 79.1% | 75.7% | 95.1% | 66.1% | 54.9% | 58.7% | 41.9% | 48.2% | 31.7%
3 | COC1=CC(c2ccc[nH]2)=N/C1=C\c1[nH]c(C)c(C(=O)CCC(=O)Oc2ccc3c(c2)CCC2C3CC[C@]3(C)[C@@H](O)CC[C@@H]23)c1C (stereo not given in full) | 18.4% | 15.5% | 42.7% | 12.4% | 1.58% (active) | -45.2% (active) | -58.9% (active) | -10.9% (active) | -46.3% (active) | 31.5%
4 | COc1ccc2c(c1)C(C)Cc1c(N(C)C)ncnc1N2C (stereo not given) | 52.7% | 81.6% | 53.9% | 35.5% | 16.1% | 50.5% | -0.111% (active) | 50.5% | 33% | 15.8%
5 | Clc1nc2ccccc2nc1CI | 86% | 68.2% | 89.9% | 105% | 108% | 90.9% | 3.79% (active) | 117% | 101% | 120%
6 | COc1cc2c3c(c(=O)oc2cc1OS(=O)(=O)c1ccc(C(F)(F)F)cc1)CCCCC3 | 76.8% | 77.8% | 84.9% | 64% | 89.9% | 56.8% | 71.6% | 75.4% | 72.2% | 93.1%
7 | CC(C)(C)c1cn2cccc(C(=O)N3CCN(CC(=O)Nc4ccc(Cl)cc4C(=O)c4ccccc4Cl)CC3)c2n1 | 60.6% | 71.6% | 94.6% | 84.7% | 49.8% | -30% (active) | 54.9% | 27.6% | 55.3% | 54.2%
8 | COc1cc(C2C=C(C)N=C3SC=CN32)cc(OC)c1OC (stereo not given) | 108% | 103% | 105% | 106% | 105% | 91.6% | 97.2% | 107% | 113% | 113%
9 | CCCCOc1nc2c(C)cccc2cc1C1CNC(=O)c2ccccc2N1 (stereo not given) | 80% | 89% | 105% | 56.2% | 56.2% | 62.6% | 44.8% | 60.1% | 46.2% | 90.8%
10 | CC(=O)c1cc(C(=O)c2ccc3c(c2)Sc2ccccc2N3)c2cc(C)ccn12 | 16.5% | 56.6% | 35.1% | 21.1% | 1.02% (active) | 42.6% | -47.9% (active) | 14.5% | 9.68% (active) | -62.2% (active)
11 | c1ccc(CCn2nnc3c(Nc4ccc(N5CCOCC5)cc4)ncnc32)cc1 | 102% | 90.2% | 106% | 91.1% | 89% | -2.53% (active) | 80.2% | 74.1% | 87.1% | 90.1%
12 | CC[C@H](C)[C@@H]1NC(=O)[C@H]([C@@H](C)O)NC(=O)C(Cc2ccccc2)NC(=O)[C@@H]2CCCN2C(=O)C(C(C)C)NC(=O)C(Cc2ccccc2)NC(=O)CNC(=O)[C@@H]2CCCN2C1=O (stereo not given in full) | 82.5% | 65.8% | 85.3% | 76% | 55.7% | -18.4% (active) | 55.5% | 56.6% | 39.9% | 79.7%
13 | Nc1c(C(=O)Nc2cccc(C(F)(F)F)c2)sc2nc3c(cc12)CCCCCC3 | 8.82% (active) | 5.69% (active) | 10.6% | -1.22% (active) | 4.27% (active) | -14.2% (active) | 36.2% | -45.2% (active) | -71.7% (active) | 48.5%
